Compounds without any hit were thinned out: in the full panel of roughly 83,000, 20% have a hit.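 A percent growth of 40 corresponds to 60% growth inhibition; 0 means no net growth; -100 means all cells died. Active threshold: below 10.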 The source made the active and inactive calls.
The compounds below were run on RXF 393 renal (assay: NCI-60 one-dose screen, 48 h (100 = growth as untreated, 0 = no growth, -100 = all killed)). Details: 10 µM unless noted.

Row | Compound | growth
1 | [O-]/[N+](=C\c1ccccc1)CC1(O)CCCCC1 | 107% (inactive)
2 | CC(=O)O[C@H]1[C@H](CC#CC#CC[C@@H]2C[C@]3(C)[C@H]4CC=C5[C@H]6[C@@H](C)[C@H](C)CC[C@]6(C(=O)NCCCCCCCCN)CC[C@@]5(C)[C@]4(C)CC[C@H]3C(C)(C)[C@H]2OC(C)=O)C[C@]2(C)[C@H]3CC=C4[C@H]5[C@@H](C)[C@H](C)CC[C@]5(C(=O)NCCCCCCCCN)CC[C@@]4(C)[C@]3(C)CC[C@H]2C1(C)C | 94.6% (inactive)
3 | N#Cc1c(N)c(C(=O)c2ccc3c(c2)OCCO3)n2c1CCCC2 | 31.4% (inactive)
4 | Cc1c(O)c(=O)n(-c2ccccc2)n1C | 124% (inactive)
5 | COc1ccc2[nH]c(O)c(/C=c3/ccc4c(c3)N=C(c3ccc(C(F)(F)F)cc3)N=4)c2c1 | -4.65% (active)
6 | COc1ccc(/C=C/C(=O)c2ccc(NC(=O)CSc3nnc(-c4ccc(OC)cc4)n3-c3ccccc3)cc2)cc1 | 108% (inactive)
7 | N=C(N)c1ccc(-c2ccc(-c3cc(Cl)cc(Cl)c3)o2)nc1 | 67% (inactive)
8 | CN(C)c1ccc(N2Cc3ccccc3OC3=C2C(=O)c2c(O)ccc(O)c2C3=O)cn1 | -87% (active)
9 | COc1ccccc1/C=N\NC(=S)Nc1ccc(F)cc1 | 88.2% (inactive)
10 | FC(F)(F)C1=NNC(c2ccc3ccccc3c2)=NN1 | 123% (inactive)
11 | CCCC(CCC)NCC(O)c1cc(-c2ccc(C(F)(F)F)cc2)nc(C(F)(F)F)c1 (configuration not stated) | -97% (active)
12 | CCOC(=O)c1c(NC(=O)c2ccccc2)sc2c(O)c(CN(CC)CC)ccc12 | -27.4% (active)
